PubChem BioAssay AID720616 (Broad Institute, 2013)
Measured potencies and affinities stand elsewhere. Calls of active or inactive are those of the source.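 How the source made its calls: active means ATP viability loss whose half-effect dose is at most twice the top dose, in all three treatment times; inconclusive means calls differ between the treatment times; inactive means inactive at every treatment time.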

Assay: U-251 glioblastoma cell viability loss, late-stage follow-up, mechanism study for HRAS target identification, CellTiter-Glo ATP luminescence, several timepoints, dry powder (AID 720616)

Structure (SMILES) | outcome
Cc1onc(C(=O)N2CCN(C(c3ccncc3)c3ccncc3)CC2)c1[N+](=O)[O-] | inactive
Cc1onc(C(=O)N2CCN(C(c3ccc(Cl)cc3)c3ccc(Cl)cc3)CC2)c1[N+](=O)[O-] | inactive
CCC(=O)N(c1ccc(OC)c(Cl)c1)C(C(=O)NCCc1ccccc1)c1cccs1 (stereo not drawn) | inactive
